# Compound activity (PubChem)
# This is a sample that favours compounds with a hit; in the whole collection about 4.5% have one here.
# Jurkat NFkB inh = lowers PMA/ionomycin-induced NF-kB signal in Jurkat cells. PMA/ionomycin-induced NF-kB luciferase reporter, luminescence. inhibition, % at 4 µM. hit rate 0.53% among 330,000; in the data active = inhibition above about 50%
# Mdm2-MdmX inh = inhibitors of human Mdm2/MdmX interaction. O15151+Q00987. SaOS-2 split-luciferase Mdm2/MdmX complementation, luminescence. hit rate 3% among 330,000. inhibition, % at 8 µM;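 active = inhibition of at least 50% at 8 µM in the primary screen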
# Target sequence (O15151 whole entry, looked up): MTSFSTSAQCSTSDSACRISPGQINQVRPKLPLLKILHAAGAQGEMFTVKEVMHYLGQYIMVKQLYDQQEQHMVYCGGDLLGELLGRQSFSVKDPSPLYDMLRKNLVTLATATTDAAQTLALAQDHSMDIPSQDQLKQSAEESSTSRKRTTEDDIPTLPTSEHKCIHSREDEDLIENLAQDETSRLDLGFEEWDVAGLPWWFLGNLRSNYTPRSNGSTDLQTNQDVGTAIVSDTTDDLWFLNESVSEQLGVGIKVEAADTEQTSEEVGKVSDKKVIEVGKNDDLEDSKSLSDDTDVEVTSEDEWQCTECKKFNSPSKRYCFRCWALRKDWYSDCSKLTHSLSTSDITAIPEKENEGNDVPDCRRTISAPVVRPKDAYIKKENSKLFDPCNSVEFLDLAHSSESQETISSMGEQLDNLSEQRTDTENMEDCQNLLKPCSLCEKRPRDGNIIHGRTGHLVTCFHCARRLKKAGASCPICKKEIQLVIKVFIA
# Target sequence (Q00987 whole entry, looked up): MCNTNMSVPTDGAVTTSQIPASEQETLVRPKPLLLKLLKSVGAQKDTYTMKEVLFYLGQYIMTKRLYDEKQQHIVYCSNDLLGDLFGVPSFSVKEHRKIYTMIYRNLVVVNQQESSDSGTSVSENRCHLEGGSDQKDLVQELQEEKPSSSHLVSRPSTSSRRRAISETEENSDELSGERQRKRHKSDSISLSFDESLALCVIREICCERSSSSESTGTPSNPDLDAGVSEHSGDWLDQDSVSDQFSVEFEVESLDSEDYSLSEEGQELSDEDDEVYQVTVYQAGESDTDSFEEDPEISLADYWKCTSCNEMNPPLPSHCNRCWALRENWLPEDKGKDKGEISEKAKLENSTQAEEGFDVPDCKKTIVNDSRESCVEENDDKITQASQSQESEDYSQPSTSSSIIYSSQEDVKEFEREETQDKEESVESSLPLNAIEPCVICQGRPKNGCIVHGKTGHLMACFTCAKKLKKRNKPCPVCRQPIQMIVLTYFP
# Gli-Sufu block = blocks Gli-Sufu signaling in a luciferase reporter | AID 588413 | hit rate 0.74% among 340,000 | inhibition, % at 5 µM | Sufu-KO-LIGHT fibroblasts, Gli luciferase reporter luminescence;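 active = inhibition above about 55%, limit read from the data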;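 note: 0% = DMSO-treated cells and 100% = wells with medium but no cells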
# 697 NFkB inh = inhibitors of the PMA/ionomycin-induced NF-kB reporter in 697 B cells; hit rate 0.33% among 330,000; 697 B-cell NF-kB luciferase reporter, 16 h; AID 435022; inhibition, % at 4 µM; in the data active = inhibition above about 35%
# aSyn 5UTR inh = 5' untranslated region of α-synuclein, MLPCN primary screen; alpha-synuclein 5'UTR reporter, inhibitor activity; inhibition, % (tested at 7.5 µM); hit rate 0.82% among 300,000; AID 1813; in the data active = inhibition above about 60%; inconclusive = no clear call, values can overlap the other calls;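 note: H4 neuroglioblastoma cells stably carrying SNCA 5'UTR luciferase fusion; 0% = DMSO wells and 100% = positive control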
# CSC inhib = cancer stem cell inhibition | hit rate 1.1% among 300,000 | inhibition, % at 7.5 µM | cancer stem cell-like cells viability, luminescence; in the data active = inhibition above about 75%; inconclusive = no clear call, values can overlap the other calls; tested in HMLE shEcad cells
# Mdm2-MdmX conf = confirmation of human Mdm2/MdmX interaction inhibitors. shares compounds with Mdm2-MdmX inh. Mdm2-MdmX binding, luminescent assay. inhibition, % at 8 µM. hit rate 55% among 10,000. AID 489028; in the data active = inhibition above about 40%
# FLuc counter = counter-screen for Mdm2/MdmX inhibitors: full-length luciferase. SaOS-2 full-length luciferase counterscreen, luminescence. shares compounds with Mdm2-MdmX inh. hit rate 77% among 6,200. inhibition, % at 8 µM. AID 504607;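 active = mean inhibition at 8 µM reaching about 37%, which flags the compound as non-specific, limit read from the data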;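 note: p53-null SaOS-2 cells with luciferase driven by a doxycycline-inducible promoter; compound on cells about two nights before reading with doxycycline added after day one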
# Gli antag conf = confirmation of Gli-SUFU pathway antagonists | Sufu-KO-LIGHT cells, Gli luciferase reporter, luminescence | inhibition, % at 5 µM | shares compounds with Gli-Sufu block | hit rate 40% among 2,500;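 active = mean inhibition at 5 µM reaching about 45%, limit read from the data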;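 note: plate controls were DMSO-treated cells for no effect and wells lacking cells for full effect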
# Gli cytotox = cytotoxicity counter-screen for Gli-SUFU antagonists | shares compounds with Gli-Sufu block | Sufu-KO-LIGHT cells cytotoxicity, ATP luminescence | cytotoxicity, % at 5 µM | hit rate 32% among 2,500;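 active = mean cytotoxicity at 5 µM above about 25%, limit read from the data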;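 note: cells exposed to compound overnight for roughly 16 to 18 hours; plate controls were DMSO wells with cells for no effect and medium without cells for full effect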
# Wnt3a cs = counter-screen for Gli-SUFU antagonists: Wnt3a reporter inhibition; shares compounds with Gli-Sufu block; Wnt-LIGHT cells, Wnt3a-driven luciferase reporter, luminescence; inhibition, % at 6.25 µM; hit rate 20% among 2,500;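 active = mean inhibition above about 25%, limit read from the data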
# An asterisk follows results filed as active; ? = inconclusive; nt = not tested or not shown.
SMILES,Jurkat NFkB inh,Mdm2-MdmX inh,Gli-Sufu block,697 NFkB inh,aSyn 5UTR inh,CSC inhib,Mdm2-MdmX conf,others
CCCCCc1nc2ccccc2c(=O)n1-c1ccccc1[N+](=O)[O-],7.7,-32.9,2.1,1.8,13.2,-3.2,nt,
Cc1nn(CC(C)C)c(Cl)c1C(=O)NC1CCC(C)CC1 (centres undefined),-101.5,-68.1,-75.9,-84.4,-123.5,-9.0,nt,
COc1ccccc1C1=NCc2nnc(C)n2-c2ccc(Cl)cc21,-4.1,12.7,7.1,-2.9,-29.9,-20.7,nt,
Cn1c(NN=O)nc2ccccc21,21.5,59.1*,82.8*,-1.6,?,114.9*,82.5*,FLuc counter=35.8;Gli antag conf=37.0;Gli cytotox=23.0;Wnt3a cs=12.5
C[N+]12CCC(CC1)C(C(O)(c1cccc(Cl)c1)c1cccc(Cl)c1)C2 (centres undefined),-13.7,3.1,7.8,-20.0,-0.6,-5.1,nt,
O=c1[nH]c(=O)n(Cc2ccc(F)cc2)c(O)c1C=NCCCO,-3.1,-2.2,-4.0,6.9,10.1,nt,nt,
COc1cc2c3cc1Oc1cc(ccc1O)C[C@@H]1c4c(cc(OC)c(O)c4Oc4ccc(cc4)C[C@H]3N(C)CC2)CCN1C,4.7,92.3*,15.3,-13.6,-7.9,7.2,75.6*,FLuc counter=49.6*
CN1CCc2cc3c(c4c2C1Cc1ccccc1-4)OCO3 (centres undefined),-25.7,58.8*,-11.6,0.6,-29.9,17.8,51.6*,FLuc counter=60.8*
Cc1ccccc1C(O)(Cc1ccccc1)C1CN2CCC1CC2 (centres undefined),2.7,53.8*,12.8,3.1,-37.6,29.2,61.1*,FLuc counter=69.1*
CCCCn1c(=O)c(C(=O)Nc2ccccn2)c(O)c2ccccc21,4.4,30.1,nt,-22.5,18.1,23.4,nt,
Cc1ncc2n1-c1ccc(Cl)cc1C(c1ccccc1F)=NC2,-8.1,51.1*,18.3,-10.4,nt,nt,13.8,
O=C1NC(=S)NC(=O)C1c1ccccc1,nt,nt,-0.7,nt,nt,nt,nt,
C[C@]12CCC3C(CC[C@H]4C[C@H](O)CC[C@]34C)C1C[C@@H](O)[C@H]2O (some centres undefined),nt,nt,-12.2,nt,nt,nt,nt,
COP(=O)(C#Cc1ccccc1)C(O)c1ccc(Br)cc1 (centres undefined),-3.9,26.3,1.7,-17.6,9.5,-12.6,nt,
CCOc1cccc(=NC2CCCCC2)c2c(C)n(C)c(C)c12,6.8,53.8*,85.7*,3.1,30.5,-0.3,26.0,Gli antag conf=88.5*;Gli cytotox=44.4*;Wnt3a cs=4.3
N=C1c2ccccc2CN1c1ccc(F)c([N+](=O)[O-])c1,16.2,52.6*,13.4,29.2,6.8,-8.4,30.3,
CCN1CCN(c2ncnc3ccc(Br)cc23)CC1,25.4,61.8*,-8.1,-17.6,-21.1,nt,62.1*,FLuc counter=41.8*
Cc1ccc(C(O)(c2ccc(C)c(C)c2)C2CN3CCC2CC3)cc1C (centres undefined),27.4,61.0*,12.2,6.5,-38.2,1.8,43.7*,FLuc counter=74.0*
C=CCn1c(O)c(C(C)=NCc2cc(OC)cc(OC)c2)c(=O)[nH]c1=O,3.6,49.3,-4.6,34.1,38.5,66.3,nt,
C[C@@H]1CC[C@@]2(NC1)O[C@H]1C[C@H]3[C@@H]4CC=C5C[C@@H](O)CC[C@]5(C)[C@H]4CC[C@]3(C)[C@H]1[C@@H]2C,-13.7,57.8*,9.0,-12.2,-10.7,8.5,10.2,
COc1cc2c3cc1Oc1cc(ccc1O)C[C@@H]1c4c(cc(OC)c(O)c4Oc4cccc(c4)C[C@@H]3N(C)CC2)CC[N+]1(C)C,3.6,-23.7,2.5,5.9,nt,-4.5,nt,
C=CCn1c(O)c(C(CC)=Nc2ccc(N(C)C)cc2)c(=O)[nH]c1=O,13.4,10.7,17.8,-10.6,-1.2,-3.4,nt,
COC(=O)C1=C(c2ccc(F)cc2F)C[C@@H]2CC[C@H]1N2C(=O)NCCOc1ccccc1,6.9,7.4,1.9,5.5,nt,2.0,nt,
Cc1cc(OCC(=O)NCc2ccc(S(N)(=O)=O)cc2)c2c3c(c(=O)oc2c1)CCC3,14.0,2.2,-11.2,9.9,-22.8,4.0,nt,
CC1CCCC(C)N1/N=C/c1c[nH]c2ccc(Br)cc12 (centres undefined),12.7,52.0*,2.2,-2.4,17.8,nt,26.8,
SMILES,Jurkat NFkB inh,Mdm2-MdmX inh,Gli-Sufu block,697 NFkB inh,aSyn 5UTR inh,CSC inhib,Mdm2-MdmX conf,others
CCN(CC)C(=O)c1ccc(NC(=O)CCCSc2ccccc2)cc1,-8.0,-4.5,-14.9,20.2,3.8,-12.2,nt,
O=[N+]([O-])c1cc(Cl)c(O)c(-[n+]2c(-c3ccccc3)cc(-c3ccccc3)cc2-c2ccccc2)c1,4.5,13.6,-0.9,-0.6,-7.6,-3.5,nt,
COc1ccc(CC2(CCc3ccncc3)C(=O)NC(=O)NC2=O)c(OC)c1,1.1,2.2,6.6,17.5,2.4,-5.1,nt,
O=c1[nH]c(O)c(N=Nc2ccc3c(c2)OCCO3)c(=O)[nH]1,21.0,57.9*,29.9,-80.3,-13.1,10.5,67.5*,FLuc counter=78.0*
COc1cc2c3cc1Oc1c(OC)c(OC)cc4c1[C@H](Cc1ccc(cc1)Oc1cc(ccc1O)C[C@H]3N(C)CC2)N(C)CC4,14.2,96.7*,17.6,-3.4,nt,-3.8,56.9*,FLuc counter=29.8
Cc1nonc1OCCNc1ccc([N+](=O)[O-])c2cccnc12,-3.7,16.1,6.0,-20.3,22.0,-22.2,nt,
CCCC1(CC(C)C)C(=O)NC(=S)NC1=O,nt,nt,-12.0,nt,nt,nt,nt,
COc1cc(/C=C/c2nc3ccccc3c(=O)n2-c2ccccc2O)ccc1O,1.2,68.6*,7.1,34.5,-13.1,-1.9,18.1,
N#CC(C#N)=C(N)c1cccnc1,-17.2,54.8*,0.3,-38.7,9.1,4.6,-24.1,
Nc1ccc2ccc3cccc[n+]3c2c1,-5.5,10.0,12.1,-21.0,2.2,9.0,nt,
FC(F)(F)c1ccc2c(c1)N(CCCN1CCN(CCCl)CC1)c1ccccc1S2,-11.4,61.4*,-11.5,-16.5,-14.4,43.9,23.4,
CC[C@H](C)[C@@H]1O[C@@]2(C=CC1C)CC1C[C@@H](CC=C(C)C(O[C@H]3CC(OC)C(O[C@H]4CC(OC)C(O)C(C)O4)C(C)O3)C(C)C=CC=C3CO[C@@H]4C(O)C(C)=C[C@@H](C(=O)O1)[C@]34O)O2 (some centres undefined),10.4,84.7*,nt,-1.2,nt,102.8*,14.9,
Cc1ccc(C(=O)N2CC2C)cc1 (centres undefined),nt,nt,9.8,nt,nt,nt,nt,
